Measurements taken from PubChem BioAssay (NCI).
Compounds without any hit were thinned out: in the full panel of roughly 83,000, 20% have a hit.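 Single-dose data. Exposure time 48 hours. Values below 10 considered active.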 Activity calls are given as the source filed them.

These molecules were tested on HOP-62 NSCLC (assay: NCI-60 one-dose screen, 48 h (100 = growth as untreated, 0 = no growth, -100 = all killed)). Settings: 10 µM.
Description: Growth inhibition of the HOP-62 human Non-Small Cell Lung tumor cell line is measured as a screen for anti-cancer activity. Cells are grown in 96 well plates and exposed to the test compound for 48 hours. Compounds are tested at a single concentration, which is 10^-5 M for most compounds. The reported endpoint is percent growth (GI% or GIPRCNT), where numbers from 0 - 100% represent growth inhibition, and numbers from -100% - 0 represent cell death. For example, a value of 40 represents 60% growth inhibition. A value of 0 means no net growth occurred over the course of the experiment. A value of -40 indicates 40% of cells at the beginning of the experiment died by the end of the experiment. A value of -100 means all cells are dead at the end of the experiment.
NCI-60 Human Tumor Cell Lines Screen was performed using the standard one-dose NCI protocol, which is described in more detail at https://dtp.cancer.gov/discovery_development/nci-60/default.htm.
Compounds with GIPRCNT values below 10 were considered active. Activity score was based on GIPRCNT using the following formula: […]
Score is 0 for GIPRCNT values of 100 or above, 50 for GIPRCNT values of 0, and 100 for GIPRCNT values of -100.

Row | Structure (SMILES) | growth
1 | COc1cc(C2C=C(c3ccc(Cl)c(Cl)c3)N=C3SC(C)=CN32)cc(OC)c1OC (stereo not given) | 91.1% (inactive)
2 | CN(C)Cc1cccs1 | 69.1% (inactive)
3 | Nc1ccccc1NC(=O)CCCCCCC(=O)Nc1ccc2c(c1)/C(=C/c1ccc[nH]1)C(=O)N2 | 52.2% (inactive)
4 | O=[N+]([O-])c1cc2ncccc2c2ncccc12 | 137% (inactive)
5 | Cc1cc(C(C)(C)CC(C)(C)C)ccc1OCCOCC[N+](C)(C)Cc1ccccc1 | -83.5% (active)
6 | O=NN(CC(=O)N/N=C/C=C\c1ccccc1)CC(=O)N/N=C/C=C/c1ccccc1 | 69.6% (inactive)
7 | O=C(COCc1c(-c2ccccc2)no[n+]1[O-])Nc1nc(-c2ccc(Cl)cc2)cs1 | 96.5% (inactive)
8 | CC(C)/C(=N/O)c1ccccc1 | 116% (inactive)
9 | O=[N+]([O-])c1ccc2c(c1)Cc1cc(I)ccc1-2 | 113% (inactive)
10 | Cc1ccc(-n2c(-c3cc4c([nH]c5ccccc54)c(-c4cccc(O)c4)n3)n[nH]c2=S)cc1 | -24% (active)
11 | O=S(=O)(NC1c2ccccc2Oc2ccccc21)c1ccccc1 | 90.1% (inactive)
12 | c1ccc(OCCC[P+](c2ccccc2)(c2ccccc2)c2ccccc2)cc1 | 22% (inactive)
13 | CN1/C(=C\C(I)C(I)C2=[N+](C)c3ccccc3C2(C)C)C(C)(C)c2ccccc21 (stereo not given) | 5.15% (active)
14 | C=CCn1ccc(=O)nc1SC | 97.1% (inactive)
15 | N=C(N)c1ccc(-c2ccc(-c3ccccc3)s2)cc1F | -83% (active)
16 | COc1ccc(NC(=O)CCn2cnc3c(cc(-c4ccccc4)n3-c3ccccc3)c2=O)cc1 | 11.2% (inactive)
17 | CCc1ccc(-c2nnc(COc3ccc(-c4nc5ccccc5[nH]4)cc3OC)o2)cc1 | 83.2% (inactive)
18 | COc1ccc(C2=NNC(c3sc(Cl)nc3Cl)C2)cc1 (stereo not given) | 72.5% (inactive)
19 | c1ccc(COCC[P+](c2ccccc2)(c2ccccc2)c2ccccc2)cc1 | 22.1% (inactive)
20 | FC(F)(F)c1ccc(-c2cnc(Cl)nc2NCc2cc(C(F)(F)F)cc(C(F)(F)F)c2)cc1 | 33.4% (inactive)

Row | Structure (SMILES) | growth
21 | Cc1nc2cc(-n3c(-c4ccc(F)cc4)nc4ccccc4c3=O)ccc2n1Cc1ccccc1 | 45.1% (inactive)
22 | CN(C)c1ccc2cc(-c3cc4c(oc3=O)-c3ccccc3OC4O)c(=O)oc2c1 (stereo not given) | 12.1% (inactive)
23 | CCOc1cc(Br)c(C(C)NC(=O)c2cccc(OC)c2)cc1OCC (stereo not given) | 87.3% (inactive)
24 | O=S(=O)(NCl)c1ccccc1 | 110% (inactive)
25 | CC(=O)Nc1ccc(Sc2ccc(NC(C)=O)cc2)cc1 | 70.7% (inactive)
26 | S=c1c2ncccc2c(-c2ccccn2)nn1Cc1ccccn1 | 85.3% (inactive)
27 | Cc1cc(C)c2nc(C)c(C)[n+]([O-])c2c1 | 73.4% (inactive)
28 | O=c1c2cccc3c(Nc4ccc(Br)cn4)ccc(c32)c2nc3ccccc3n12 | 87.6% (inactive)
29 | Clc1cc(Cl)c(Cl)c(-c2nc(-c3cccnc3)cs2)c1 | 114% (inactive)
30 | CCCOCC(O)CNCCN (stereo not given) | 92.6% (inactive)
31 | COc1ccccc1Cn1cc2c(c1-c1ccccc1)CCc1cnoc1-2 | 34.7% (inactive)
32 | Cc1ccc2c(c1)-c1cc(C)nn1-c1ccc(C#N)cc1O2 | 51.6% (inactive)
33 | Fc1cc(-c2ncc(-c3cc(F)c(F)c(F)c3)c(NC3CCCCCC3)n2)cc(F)c1F | 122% (inactive)
34 | COc1ccc(C2C=C(c3ccc(Cl)c(Cl)c3)N=C3SC(C)=CN32)cc1 (stereo not given) | 99.5% (inactive)
35 | O=C(NC1CCCC1)c1ccc(N2CCC(NCc3cccc(C(F)(F)F)c3)CC2)cc1 | 77.4% (inactive)
36 | O=C(Cn1ccc(=O)[nH]c1=O)c1ccc([N+](=O)[O-])o1 | 118% (inactive)
37 | CC1(C)CC(=O)c2c(nc3ccc(Cl)cc3c2-c2ccccc2)C1 | 92.1% (inactive)
38 | COc1ccc(C(=O)/C=C/c2cc(-c3ccc(OC)c(OC)c3)n[nH]2)cc1OC | -33.5% (active)
39 | O=C(c1ccccc1)C(Sc1ccccc1)c1ccccc1 (stereo not given) | 93% (inactive)
40 | CCCCCCCC/C=C/CCCCCCCCC1=NCCN1CCO | 75.9% (inactive)
